Our source for the sensor-assay potency score (higher = more potent) values is the OligoGym collection.
Also: reference of the scale not given here.

For one test, the target named is PION. The test can be described thus: pooled miR-30 sensor sort-seq; sequence = guide strand. As to conditions: shRNA.
Consider AACATACACACAAACTTCCTGT, for which the sensor-assay potency score (higher = more potent) is 0.437.
The same measure, in the same setting: to TTTTCTTCTTTTCTACACCCTG belongs -0.629; to TTTCTTCTTTTCTACACCCTGT, 0.0243.
On the same count and under the same terms, then TAGTAGACTGAACTAAACTTGC, with -0.883; and TAACATACACACAAACTTCCTG, with 0.883.
Still for that read-out and setting: to TTTTCTAAAACATCTGCGCCGC belongs -0.387; to TTAGTAGACTGAACTAAACTTG, -0.14.
In the case of TTGAACATTAAGTAGGTGGAAG, the sensor-assay potency score (higher = more potent) is -0.626.
Still for that read-out and setting: to TTCTTTAGTAGACTGAACTAAA belongs -0.809.

The next test addresses PIP5K1B. The test is described as above. Particulars: shRNA.
TTCGCTTATACGTTGAGCCTTT: the sensor-assay potency score (higher = more potent) is 0.43.
The same measure, in the same setting: then TTGGTCTATGAACAGAAACAGT, with -1.55.
Still for that read-out and setting: then TTTGAATAGAGTGTAGGCCTGT, with 0.71; and TTAAATTCATGTAATAGCCTGG, with 0.247.
For TTGCAGGAAATCTAAGTCCTTA, the sensor-assay potency score (higher = more potent) was -0.188.
On the same count and under the same terms, then TAATCCATGATCTTGAAGCTTT, with -0.406.
The same measure, in the same setting: then TTGACATCTTGAAAACTCTTAA, with -0.776.
Same read-out and setting: then TTGAGGACACAATCTCCTGTGA, with -0.569.
TTGCATACAATACAGTCCGTAA came in with a sensor-assay potency score (higher = more potent) of -1.09.
In the case of TTGAACTGGAAGGTAACCCTTT, the sensor-assay potency score (higher = more potent) worked out at 0.268.
On the same count and under the same terms, to TCTAACTTCTTCATTAACCTAT belongs 0.135.
